Results as given in PubChem BioAssay AID602365 (National Center for Advancing Translational Sciences (NCATS), 2012).
Results filed as inconclusive are left out. Values without a mark were called inactive. Active and inactive are the calls of the source. Calls come from the whole dose curve; as a rule, active = well fitted inhibition curve with a large enough effect; inconclusive = small, poorly fitted or top-dose-only effect; inactive = flat fitted curve, though single readings scatter.

The molecules below were run against Luciferin 4-monooxygenase (Photinus pyralis) (UniProt P08659) (assay: FLuc inhibitory activity for the follow-up compounds in a biochemical assay with 1mM D-luciferin). Details: purified FLuc, luminescence; series mostly up to 57.5 µM; activity change, negative = inhibition: at the top concentration.
Text: NCGC Assay Overview: Firefly (Photinus pyralis) luciferase is one of the most commonly used transcriptional reporters. It is considered one of the more dynamically responsive reporters - that is, responsive to changes in reporter transcription - as it requires no post-translational modifications and is enzymatically active directly after protein synthesis (Wood, 1998). With no endogenous expression in mammalian cells and without the requirement of external excitation, it offers very little background signal, thus generally providing excellent signal to background for most assays. Previous profiling work to determine the prevalence of compounds that affect FLuc enzymatic activity (PubChem AID 411) identified that ~3% of the MLSMR library (then at ~72K) inhibited FLuc. […] Of the compounds identified in this profile that inhibited FLuc, 151 compounds were selected for further analysis, in an effort to better understand their mode of inhibiting FLuc. The assay described here was to determine the activity of the compounds in a FLuc assay that contained a KM concentration of ATP and a high concentration (1mM) of D-luciferin.
NCGC Assay Protocol Summary: Reagents: 50mM Tris acetate, pH 7.5; 10mM Mg acetate; 1mM D-luciferin (Sigma #L9504); 10uM ATP; 0.01% Tween-20; 0.05% BSA; 10nM P. pyralis luciferase (Sigma #L9506) Control compounds used were two known firefly luciferase inhibitors (3-(5-(3-chlorophenyl)-1,2,4-oxadiazol-3-yl)benzoic acid and 5-(2-fluorophenyl)-3-phenyl-1,2,4-oxadiazole), and DMSO. Three microliters containing firefly luciferase substrates in buffer (final concentrations: 50mM Tris acetate, pH 7.5, 10mM Mg acetate, 0.01% Tween-20, 0.05% BSA, 1mM D-luciferin, 10uM ATP) are dispensed into each well of a Greiner white, solid-bottom 1536-well format plate using a flying reagent dispenser (FRD). These assay plates were then treated with 23nL of compound or DMSO using a Kalypsys pin tool, which allows for delivery of a 12-point intraplate titration of each compound to the assay plate (quantitative HTS), with a final compound concentrations ranging from approximately ~60uM to 0.3nM. One microliter of firefly luciferase in […] Tris-acetate buffer was then delivered by FRD to each well for a final enzyme concentration of 10nM. Luciferase activity was then measured using a ViewLux CCD imager (PerkinElmer), with an average exposure time of 2-30 seconds (2X binning, medium/high gain).

Sequence of Luciferin 4-monooxygenase (Photinus pyralis) (P08659 whole entry, looked up): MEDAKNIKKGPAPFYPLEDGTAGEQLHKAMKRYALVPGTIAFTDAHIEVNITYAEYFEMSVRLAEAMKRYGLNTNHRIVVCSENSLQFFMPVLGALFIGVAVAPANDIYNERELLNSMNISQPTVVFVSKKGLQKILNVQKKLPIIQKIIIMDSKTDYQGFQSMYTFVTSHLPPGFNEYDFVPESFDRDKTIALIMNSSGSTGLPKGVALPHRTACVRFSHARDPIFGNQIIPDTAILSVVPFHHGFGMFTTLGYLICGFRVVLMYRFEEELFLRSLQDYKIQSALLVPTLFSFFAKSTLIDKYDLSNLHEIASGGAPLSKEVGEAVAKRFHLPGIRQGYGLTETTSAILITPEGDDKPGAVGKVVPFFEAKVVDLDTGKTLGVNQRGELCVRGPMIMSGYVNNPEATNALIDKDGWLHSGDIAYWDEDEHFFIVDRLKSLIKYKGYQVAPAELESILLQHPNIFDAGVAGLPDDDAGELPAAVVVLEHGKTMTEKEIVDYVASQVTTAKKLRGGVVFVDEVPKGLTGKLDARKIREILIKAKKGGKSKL

SMILES	Potency	activity change, negative = inhibition [%]
O=C(O)c1ccc(NC(=O)c2cccc(NC(=O)c3cccs3)c2)cc1	32.6 µM (active)	
O=C(O)c1cccc(NC(=O)c2cccc(S(=O)(=O)Nc3cccc(F)c3)c2)c1		-4.54
CC(C)c1ccc(C(=O)Nc2ccc(-c3nc4ccccc4s3)c(Cl)c2)cc1		-7.4
COc1ccc(C(=O)Nc2ccccc2C(=O)Nc2ccccc2C(=O)O)cc1	1.63 µM (active)	
Nc1ccc2nc(-c3ccccc3)sc2c1	0.919 µM (active)	
CC(=O)Oc1ccc(C(=O)Nc2ccccc2C(=O)Nc2ccc(C(=O)O)cc2)cc1	18.3 µM (active)	
COc1cc(OC)cc(-c2nc3ccccc3s2)c1	18.3 µM (active)	
COc1ccc(C(=O)Nc2ccccc2C(=O)N/N=C/c2ccc(O)c(OC)c2)cc1	0.0103 µM (active)	
O=C(Cc1ccccc1)Nc1ccccc1C(=O)Nc1ccc(C(=O)O)cc1		-0.0902
Cc1c(NS(C)(=O)=O)cccc1-c1nc2ccccc2s1	16.3 µM (active)	
CC(C)c1ccc(-c2nc3ccccc3s2)cc1	0.183 µM (active)	
Nc1ccc(-c2nc3ccc(N)cc3s2)cc1	1.83 µM (active)	
O=C(O)c1cccc(NC(=O)c2ccccc2NC(=O)c2ccco2)c1		-17.2
Nc1ccc(-c2nc3ccc(C(=O)O)cc3s2)cc1	1.16 µM (active)	
COc1cc(OC)cc(C(=O)Nc2ccc(-c3nc4ccccc4s3)c(C)c2)c1		-10.4
Cc1ccc(S(=O)(=O)N2CCOCC2)cc1C(=O)Nc1ccccc1C(=O)O		-7.96
CCOc1ccc2nc(NC(=O)Cc3cccs3)sc2c1	18.3 µM (active)	
CC(C)CC(=O)Nc1cccc(C(=O)Nc2ccccc2C(=O)O)c1	23.1 µM (active)	
O=C(O)c1cccc(NC(=O)c2cccc(S(=O)(=O)N3CCc4ccccc43)c2)c1		-14.4

SMILES	Potency	activity change, negative = inhibition [%]
Cc1ccc(C(=O)Nc2cccc(C(=O)O)c2)cc1S(=O)(=O)N1CCCC1	4.61 µM (active)	
O=C(Nc1c(Cl)cc(Cl)cc1-c1nc2ccccc2s1)c1ccc(Br)o1		-2.74
Cc1cccc(C(=O)Nc2ccc(-c3nc4ccccc4s3)cc2Cl)c1		-10.9
O=C(Nc1ccccc1C(=O)O)c1ccccc1		-19.5
COc1ccc2nc(NC(=O)c3ccco3)sc2c1	3.26 µM (active)	
O=C(COC(=O)c1ccccc1[N+](=O)[O-])c1ccc2c(c1)OCO2	0.0461 µM (active)	
CCCC(=O)Nc1nc2ccc(OCC)cc2s1	29.1 µM (active)	
O=C(Nc1ccccc1C(=O)O)c1ccc(NC(=O)C2CCCCC2)cc1	16.3 µM (active)	
CN=c1scc(-c2ccccc2F)n1/N=C/c1ccc[nH]1	0.0819 µM (active)	
Nc1ccc(-c2nc3cc(N)ccc3s2)cc1	18.3 µM (active)	
Cc1ccc2nc(-c3ccc(N)cc3)sc2c1	0.517 µM (active)	
CC(=O)Oc1ccc(C(=O)Nc2ccccc2C(=O)Nc2cccc(C(=O)O)c2)cc1	16.3 µM (active)	
COc1ccc(C(=O)Nc2cccc(C(=O)O)c2)cc1S(=O)(=O)N1CCCC1		-20.1
CCOC(=O)N1CCN(CC(=O)Nc2nc3ccc(OC)cc3s2)CC1		-4.7
O=C(O)c1cccc(NC(=O)c2cccc(S(=O)(=O)N3CCc4ccccc4C3)c2)c1		-21.1
O=S(=O)(c1ccc(-c2nc3ccccc3s2)cc1)N1CCCC1		-18.8
CCOc1ccc(C(=O)Nc2ccccc2C(=O)O)cc1	3.66 µM (active)	
Cc1ccc2sc(-c3ccc(N)cc3)nc2c1	0.517 µM (active)	
Cc1ccc(C(=O)O/N=C(\N)c2ccccn2)cc1	0.183 µM (active)	
